Data on seven compounds can be found in PubChem BioAssay (NCI).

Some test systems named below: HCT-15 colon; HT29 colon; SNB-75 CNS; SNB-19 CNS; U251 CNS; PC-3 prostate; SK-MEL-5 melanoma; UACC-62 melanoma; LOX IMVI melanoma; SK-MEL-28 melanoma; SK-MEL-2 melanoma; EKVX NSCLC; SN12C renal; UO-31 renal; TK-10 renal; ACHN renal; CAKI-1 renal; A498 renal; CCRF-CEM leukemia; MOLT-4 leukemia.
Assay in all cases: NCI-60 one-dose screen, 48 h (100 = growth as untreated, 0 = no growth, -100 = all killed)
What all share (conditions): 10 µM

The panel holds about 83,000 compounds, 20% with a hit somewhere; the sample as a whole holds those more often.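 Single-dose data. Exposure time 48 hours. Values below 10 considered active.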 Unmarked numbers belong to inactive results. Active and inactive are the calls of the source.

Take `CCCn1c(=O)c2[nH]c(-c3ccc(OCc4nc5ccc(C(F)(F)F)cc5[nH]4)cc3)nc2n(CCC)c1=O`: the growth in the experiment with HCT-15 colon is 23.1%; in the experiment with HT29 colon it was 62%; with SNB-75 CNS, 84.6%; with SNB-19 CNS it was 71.5%; in the experiment with U251 CNS, 37.6%; with PC-3 prostate, 33.2%. For the same compound, the growth in the experiment on SK-MEL-5 melanoma was 37.1%; in the experiment with UACC-62 melanoma, 6.48% (active); with LOX IMVI melanoma, 35.5%; in the experiment on SK-MEL-28 melanoma, 58.4%; with SK-MEL-2 melanoma, 66.8%; in the experiment with EKVX NSCLC, 53.2%. Further, the growth in the experiment on SN12C renal is 53.5%; with UO-31 renal it was 52.1%; in the experiment on TK-10 renal it was 96.2%; in the experiment on ACHN renal, 64.7%; in the experiment on CAKI-1 renal it was 43.6%; in the experiment on A498 renal, 51.1%. Moreover, the growth in the experiment with CCRF-CEM leukemia was 35.3%; in the experiment with MOLT-4 leukemia it was 11.5%.

Consider `Cn1c(O)c(N=Nc2nc(-c3cc4ccccc4oc3=O)cs2)c2cc(Br)ccc21`, for which the growth is 88.5% with HCT-15 colon; 118% in the experiment on HT29 colon; 54.7% in the experiment with SNB-75 CNS; 12.5% in the experiment with SNB-19 CNS; 21.3% with U251 CNS; 102% in the experiment on PC-3 prostate. Moreover, the growth was 96% in the experiment with SK-MEL-5 melanoma; 65% with UACC-62 melanoma; 56.7% with LOX IMVI melanoma; 99.8% with SK-MEL-28 melanoma; 31.8% in the experiment on SK-MEL-2 melanoma; 65.4% in the experiment on EKVX NSCLC. For the same compound, the growth with SN12C renal was 73.8%; with UO-31 renal, 77.9%; with TK-10 renal, 56.8%; with ACHN renal it was 35.4%; with CAKI-1 renal it was 75.7%; in the experiment on A498 renal, 16.5%. In addition, the growth with CCRF-CEM leukemia was 97.7%; in the experiment on MOLT-4 leukemia it was 104%.

With `O=C(NO)c1ccc(CNC(=O)[C@H]2Cc3c([nH]c4ccccc34)[C@H](c3ccccc3)N2)cc1`, the growth in the experiment with HCT-15 colon was 72.4%; in the experiment on HT29 colon, 20.2%; in the experiment on SNB-75 CNS it was 52.3%; in the experiment on SNB-19 CNS, 39.4%; in the experiment with U251 CNS, 13.4%; in the experiment on PC-3 prostate, 33.3%. Also, the growth was 8.18% (active) with SK-MEL-5 melanoma; -24.5% (active) in the experiment with UACC-62 melanoma; 19.6% with LOX IMVI melanoma; 6.06% (active) in the experiment on SK-MEL-28 melanoma; 9.61% (active) in the experiment with SK-MEL-2 melanoma; 44.8% in the experiment with EKVX NSCLC. For the same compound, the growth with SN12C renal was 46.7%; in the experiment with UO-31 renal, 46.3%; in the experiment with TK-10 renal it was 30.9%; in the experiment with ACHN renal, 70.8%; in the experiment on CAKI-1 renal, 78.3%; in the experiment with A498 renal, 23.2%. Further, the figures for the growth with CCRF-CEM leukemia and with MOLT-4 leukemia were 22.2% and 12.7%, respectively.

In the case of `O=C(c1ccc(Cl)cc1)C1[C@H](c2ccc(Br)cc2)[C@@H](c2ccccc2)NC12C(=O)Nc1ccccc12` (stereo not given in full), the growth is -2.63% (active) with HCT-15 colon; -52.2% (active) in the experiment on HT29 colon; 15% with SNB-75 CNS; 15.9% in the experiment with SNB-19 CNS; -6.22% (active) with U251 CNS; 5.16% (active) with PC-3 prostate. Also, the growth in the experiment with SK-MEL-5 melanoma is -23.2% (active); in the experiment with UACC-62 melanoma, -60.6% (active); in the experiment with LOX IMVI melanoma, -100% (active); in the experiment on SK-MEL-28 melanoma it was -32.7% (active); with SK-MEL-2 melanoma, -62.7% (active); with EKVX NSCLC, 4.42% (active). Also, the growth in the experiment on SN12C renal was -78.1% (active); with UO-31 renal, 2.46% (active); with TK-10 renal it was 14.5%; in the experiment on ACHN renal, -5.73% (active); in the experiment on CAKI-1 renal it was 0.681% (active); with A498 renal it was -23.5% (active). Also, the growth with CCRF-CEM leukemia was -0.656% (active); in the experiment with MOLT-4 leukemia, -22.7% (active).

With `C/C(=N\NC(N)=S)c1ccc(Nc2nc(SC(C)C)nc(-c3ccccc3)c2C#N)cc1`, the growth in the experiment on HCT-15 colon is 77.1%; with HT29 colon it was 57.9%; in the experiment with SNB-75 CNS, 104%; in the experiment on SNB-19 CNS, 63.5%; in the experiment on U251 CNS it was 32%; with PC-3 prostate, 59.2%. In addition, the growth is 75.5% with SK-MEL-5 melanoma; 48.1% in the experiment on UACC-62 melanoma; 29.8% with LOX IMVI melanoma; 80.9% in the experiment on SK-MEL-28 melanoma; 89.3% with SK-MEL-2 melanoma; 75.9% with EKVX NSCLC. The growth with SN12C renal was 63.5%; in the experiment with UO-31 renal, 77.5%; in the experiment on TK-10 renal, 98.1%; in the experiment with ACHN renal, 58.3%; in the experiment with CAKI-1 renal, 74.6%; with A498 renal, 123%. In addition, the growth in the experiment on CCRF-CEM leukemia was 76.3%; with MOLT-4 leukemia, 77.5%.

Consider `Cc1ccc(CSc2nc(Cl)c(C#N)c(-c3ccc(F)cc3)n2)cc1`, for which the growth in the experiment on HCT-15 colon is 54.4%; in the experiment on HT29 colon it was 38.4%; in the experiment on SNB-75 CNS, 126%; in the experiment with SNB-19 CNS, 89.3%; with U251 CNS, 68.8%; in the experiment on PC-3 prostate it was 42.6%. For the same compound, the growth in the experiment with SK-MEL-5 melanoma was 77.6%; in the experiment with UACC-62 melanoma, 77.2%; with LOX IMVI melanoma, 85.8%; in the experiment on SK-MEL-28 melanoma it was 93.9%; with SK-MEL-2 melanoma, 92.1%; in the experiment on EKVX NSCLC, 79.6%. Also, the growth in the experiment on SN12C renal is 70.2%; in the experiment on UO-31 renal, 67.9%; with TK-10 renal, 91.7%; with ACHN renal it was 85.4%; in the experiment on CAKI-1 renal, 67.1%; in the experiment on A498 renal, 91.6%. In addition, the growth is 67.7% with CCRF-CEM leukemia and 61.9% in the experiment with MOLT-4 leukemia.

In the case of `CN1CCc2c(sc3ncnc(N/N=C/c4ccc5ccccc5c4)c23)C1`, the growth in the experiment with HCT-15 colon was 2.05% (active); in the experiment with HT29 colon it was 20.4%; in the experiment with SNB-75 CNS, 76.4%; in the experiment on SNB-19 CNS, 74.2%; in the experiment with U251 CNS, -4.86% (active); in the experiment with PC-3 prostate, 102%. In addition, the growth in the experiment on SK-MEL-5 melanoma is 97.9%; in the experiment on UACC-62 melanoma, 79.1%; with LOX IMVI melanoma, 9.53% (active); in the experiment with SK-MEL-28 melanoma, 100%; in the experiment with SK-MEL-2 melanoma it was 103%; in the experiment on EKVX NSCLC, 90.4%. Besides, the growth in the experiment on SN12C renal is 72.4%; in the experiment with UO-31 renal, 60.5%; in the experiment on TK-10 renal, 110%; in the experiment with ACHN renal, 67.2%; with CAKI-1 renal it was 78.2%; in the experiment on A498 renal, 106%. Moreover, the growth was 40.6% in the experiment on CCRF-CEM leukemia and 63.6% with MOLT-4 leukemia.
